Results as given in PubChem BioAssay AID1745849 (National Center for Advancing Translational Sciences (NCATS), 2022).
About 320 (15%) of roughly 2,100 compounds were called active. About 52% were inconclusive and are not listed. Some of the results follow. Unmarked numbers belong to inactive results. Calls come from the whole dose curve; as a rule, active = well fitted cell-killing curve with a large enough effect; inconclusive = small, poorly fitted or top-dose-only effect, or effect the other way; inactive = flat fitted curve, though single readings scatter.

Assay: Viability Counterscreen for CMV-Luciferase Assay of Inhibitors of ATXN expression; note: nearly all actives have a fitted effect of over 55% in size
Conditions: HEK-293 CMV-luciferase cells viability, protease fluorescence, 24 h; series mostly up to 57.5 µM
Text: PI: Daniel Scoles Ph.D. University of Utah School of Medicine, Salt Lake City, Utah MLPCN Grant: NS073009 Spinocerebellar ataxia type 2 (SCA2) is a multisystem neurodegenerative disease caused by a dominantly acting mutation leading to expansion of a polyQ domain in the ataxin-2 protein (ATXN2). SCA2 patients develop progressive ataxia and later lose function in other neuronal systems. Prominent parkinsonian signs develop in some patients. Like many neurodegenerative disorders, no symptomatic or disease-modifying treatments are known. The primary objective of the proposed research is to identify compounds inhibiting ATXN2 expression and to test them for efficacy in SCA2 mouse models. We have developed a cell-based assay paired with an in vivo mouse model using identical luciferase expression constructs. This approach takes advantage of an ATXN2-luciferase transgene, with the luciferase gene flanked by the upstream and downstream portions of the ATXN2 gene. Here we describe a 5-7 dose quantitative high thoroughput screen (qHTS) for compounds lowering ATXN2 expression. We screened the NIH Molecular Libraries Small Molecule Repository (MLSMR) and NCGC's mechanistically annotated (MIPE) and drug repurposing (NPC) collections of compounds for lowering expression of an ATXN2-luciferase reporter in HEK-293 cells. The assay is a multiplexed cell viability assay to ensure target reduction in the absence of cytotoxicity. Secondary qHTS assays included a CMV-luciferase reporter expressed in HEK-293 cells as well as a biochemical assay using recombinant luciferase to detect inhibitors of the reporter enzyme. Compounds that inhibit ATXN2 expression but is not cytotoxic were selected for confirmatory and secondary screens.
PROTOCOL TABLE (as described by Inglese J, Shamu CE and Guy RK. 2007) SEQUENCE No. (e.g., 1, 2, 3, etc.); […] (e.g., Cells, Incubation, Reagent, etc.); VALUE; DESCRIPTION. 1; Cells; 4 uL; white, solid bottom, 1536-well Greiner assay plate. 2; Incubation; 2 hr; 37 degree C in 5% humidified CO2. 3; Compounds; 23 nL; Kalypsis pintool (Wako USA) equipped with a 1536-well pin head. 4; Incubation; 24 hr; 37 degree C in 5% humidfified CO2. 5; Reagent; 1 uL; Gly-Phe-7-Amino-4-trifluoromethylcoumarin. 6; Incubation; 30 min; 37 degree C in 5% humidfified CO2. 7; Detection; Fluorescence; Viewlux plate reader (PerkinElmer). 8; Reagent; 3 uL; SteadyGlo luciferase solution (Promega). 9; Incubation; 5 min; room temperature. 10; Detection; Luminescence; ViewLux plate reader (PerkinElmer). NOTES (numbers refer to Sequence numbers above) 1. HEK-293 cells expressing CMV-luciferase reporter (designated as SC cells) were suspended in phenol-red free DMEM and dispensed in assay plates using a Multidrop Combi dispenser (Thermo Fisher Scientific). 2. Assay plates were incubated. Evaporation was prevented by covering assay plates with metal lids containing holes to allow gas diffusion. 3. Compounds were added in a dose response manner with the final concentrations of 57, 11.4, 2.28, 0.46, 0.091, 0.018, 0.0037 uM. Vehicle-only plates, with DMSO being pin-transferred to columns 5-48, were inserted uniformly at the beginning and the end of each library to monitor and record any shifts in assay performance. 5. 125 uM Gly-Phe-7-Amino-4-trifluoromethylcoumarin (MP Biomedicals) working concentration was used at a final concentration of 25 uM. 7. To assess cell viability; the assay plates were read using the ViewLux high-throughput CCD imager (PerkinElmer), wherein single end-point fluorescence measurement was acquired (excitation 405/10; emission 540/25 nm). 8. Detection reagent SteadyGlo Luciferase (Promega) was added to the assay plate. 10. Luminescence is then measured on the ViewLux imager equipped with a clear emission filter using a 2 sec exposure. […]
% is set by controls: 0 for no effect and ±100 for the full control effect; potency is the fitted concentration of half-maximal effect.

Compound | Potency | activity change, negative = cytotoxicity
CCCCCCC(=O)N/N=C/c1c(O)n(CCc2ccccc2)c(=O)[nH]c1=O | 8.91 µM (active) | –
CCCCCOc1ccc(C)cc1CN(CCCl)CCCl | 22.4 µM (active) | –
Cc1ccc(-c2nc(N(C)C3CCN(C)CC3)c3ccccc3n2)cc1 | inactive | –
C[C@H]1[C@@H](OS(=O)(=O)O)C[C@@H]2C[C@H]([C@@H](O)c3cc(=O)[nH]c(=O)[nH]3)NC3=NC[C@H]1N32 | 12.6 µM (active) | –
O=[N+]([O-])c1oc2ccc3ccccc3c2c1CCO | 20 µM (active) | –
CN1C2CCC1/C(=C/c1ccccn1)C(=O)/C2=C\c1ccccn1 | 0.708 µM (active) | –
Cc1ccc(/C=C2\C(=O)NC(=S)N(c3ccccc3F)C2=O)s1 | 3.98 µM (active) | –
O=C1NC(=O)N(CCc2ccc(F)cc2)C(=O)/C1=C/C=C/c1ccccc1 | 7.94 µM (active) | –
CC(=NCCc1c[nH]c2ccccc12)c1c(O)n(Cc2ccccc2)c(=O)[nH]c1=O | inactive | –
COc1cccc2c1C(=O)c1c(O)c3c(c(O)c1C2=O)CC(O)(C(C)=NO)CC3OC1CC(N)C(O)C(C)O1 (configuration not stated) | 14.1 µM (active) | –
O=c1[nH]c2ccccc2n1C1CCN(C(CCc2ccccc2)c2nnnn2C2CCCC2)CC1 (configuration not stated) | 11.2 µM (active) | –
COC12C(COC(N)=O)C3=C(C(=O)C(C)=C(N)C3=O)N1CC1C2N1C (configuration not stated) | 12.6 µM (active) | –
CC(C)(C)n1nnnc1C(CCc1ccccc1)N1CCC(n2c(=O)[nH]c3ccccc32)CC1 (configuration not stated) | 20 µM (active) | –
CCCCCn1c(=O)c(C(=O)NCc2ccccn2)c(O)c2ccccc21 | – | -15.5% [at 11.4 µM]
CC(C)CNc1c2c(nc3ccccc13)CCC2 | – | -29.7% [at 11.4 µM]
CC12CCC(O)CC1CCC1C2CCC2(C)C(C3=CC(=O)OC3)C(O)CC12O (configuration not stated) | 7.94 µM (active) | –
O=C1NC(=O)C2(CCCc3ccc(N(CCCl)CCCl)cc32)N1 (configuration not stated) | 11.2 µM (active) | –
c1ccc2sc(N3CCNCC3)nc2c1 | inactive | –
COc1ccc(CCNCc2ccc(F)cc2)cc1OC | – | -21.2% [at 11.4 µM]
C[C@@H]1C[C@@H]([C@H](O)CC2CC(=O)NC(=O)C2)C(=O)[C@@H](C)C1 | 1.78 µM (active) | –
C[C@@H]1O[C@@H](O[C@@H]2C=C3CC[C@@H]4C(CC[C@]5(C)[C@@H](c6ccc(=O)oc6)CC[C@]45O)[C@@]3(C)CC2)[C@H](O)[C@H](O)[C@H]1O (some centres not stated) | 8.91 µM (active) | –
O=C(Nc1ccc(OC(=O)N2CCCCC2)cc1)N1CCOCC1 | inactive | –
C[C@]12CC[C@H](O)C[C@H]1CC[C@@H]1[C@@H]2CC[C@]2(C)[C@@H](C3=CC(=O)OC3)CC[C@]12O | 0.794 µM (active) | –
CCC(C)(O)C(=O)OC1C(=O)OC2CC3C(C)=CC(=O)C(O)C3(C)C3C4(O)OCC23C1C(C)C4O (configuration not stated) | 0.316 µM (active) | –
C=CCCC[C@@H]1OC(=O)CNC(=O)C([C@@H](C)CC)NC(=O)[C@@H]2CCCN2C(=O)C([C@@H](C)CC)OC(=O)[C@H](Cc2ccccc2)N(C)C(=O)[C@H](C(C)C)NC(=O)C1(C)C (some centres not stated) | 3.55 µM (active) | –
C[C@H]1CCC[C@@H](O)CCC/C=C/c2cc(O)cc(O)c2C(=O)O1 | 1.58 µM (active) | –

Compound | Potency | activity change, negative = cytotoxicity
COC(=O)c1nc(-c2ccc3c(n2)C(=O)C(N)=C(OC)C3=O)c(N)c(-c2ccc(OC)c(OC)c2O)c1C | 20 µM (active) | –
O=C(NN=Cc1ccc(N(CCCl)CCCl)cc1)c1cc(=O)[nH]c(=O)[nH]1 | inactive | –
C[C@H]1CCC[C@H](O)CCCCCc2cc(O)cc(O)c2C(=O)O1 | – | -5.55% [at 11.4 µM]
CCCCCCC(=O)N/N=C/c1c(O)n(CCCC)c(=S)[nH]c1=O | inactive | –
O=C(CSC1c2ccccc2-c2ccccc21)N/N=C/c1ccccc1O | 3.55 µM (active) | –
Cc1cccc(C)c1-n1nnnc1C(c1cc2ccccc2o1)N1CCC(n2c(=O)[nH]c3ccccc32)CC1 (configuration not stated) | 7.94 µM (active) | –
COC(=O)C(O)(c1ccc(NC(=S)NC(=O)c2ccc(Cl)cc2Cl)c(C)c1)C(F)(F)F (configuration not stated) | – | 1.53% [at 11.4 µM]
CN1C(=O)NC(=O)/C(=C\C=C\c2ccccc2[N+](=O)[O-])C1=O | 7.94 µM (active) | –
CCCCN=C[C@]12CCC(O)CC1(O)CCC1[C@@H]2CC[C@]2(C)[C@H](C3C=CC(=O)O3)CCC12O (some centres not stated) | 1.78 µM (active) | –
CCC(C)N1C(=O)/C(=C\c2cnc(N(C)C)nc2)C(=O)NC1=S (configuration not stated) | inactive | –
CC1CC(C)CC(C)C(O)C(C#N)=CC=CCC(C2CCCC2C(=O)O)OC(=O)CC(O)C(C)C1 (configuration not stated) | 0.398 µM (active) | –
CSCCC(c1nnnn1-c1c(C)cccc1C)N1CCC2(CC1)C(=O)NCN2c1ccccc1 (configuration not stated) | 28.2 µM (active) | –
COc1ccc(CC2NCC(O)C2OC(C)=O)cc1 (configuration not stated) | 0.282 µM (active) | –
COC1C(O)C(C)OC(OC2C(Oc3cccc4c(O)c5c(=O)oc6ccc(C)c7c(=O)oc(c34)c5c67)OC(C)C(O)C2O)C1O (configuration not stated) | – | 7.77% [at 11.4 µM]
COc1ccc(CC2C(=O)NC(C)C(=O)N(C)C3C(=O)N(C)C(Cc4ccc(O)c(c4)Oc4ccc(cc4)C3O)C(=O)NC(C)C(=O)NC(C)C(=O)N2C)cc1 (configuration not stated) | 0.355 µM (active) | –
CC1OC(OC2C(O)CC(OC3C(O)CC(OC4CCC5(C)C(CCC6C5CCC5(C)C(C7=CC(=O)OC7)C(O)CC65O)C4)OC3C)OC2C)CC(O)C1O (configuration not stated) | 0.251 µM (active) | –
C1=NCCc2c1[nH]c1ccccc21 | – | 1.29% [at 11.4 µM]
c1ccc(CNc2c3c(nc4ccccc24)CCC3)cc1 | inactive | –
Oc1c(Cl)cccc1Cc1cc(Cl)cc(Cl)c1O | 15.8 µM (active) | –
CC(=O)OC1CC2(O)C3CCC4CC(O)CCC4(C)C3CCC2(C)C1C1=CC(=O)OC1 (configuration not stated) | 0.501 µM (active) | –
CC[C@@]1(O)C(=O)OCc2c1cc1n(c2=O)Cc2cc3c(NC(=O)CN)cccc3nc2-1 | – | 25.7% [at 11.4 µM]
N[C@@H](Cc1ccc(N(CCCl)CCCl)cc1)C(=O)O | 12.6 µM (active) | –
COc1ccc2c(c1)C(c1ccc(N(CCCl)CCCl)cc1)=NCC2 | inactive | –
CCC1(OC(=O)CN)C(=O)OCc2c1cc1n(c2=O)Cc2cc3ccccc3nc2-1 (configuration not stated) | – | 14.6% [at 11.4 µM]
C[C@]12CCC3C(CCC4=CC(O)CC[C@@]43/C=N/O)C1(O)CCC2C1=CC(=O)OC1 (some centres not stated) | 1.41 µM (active) | –
CC12CCC3C(CCC4(O)CC(O)CCC34C=NO)C1(O)CCC2C1=COC(=O)C1 (configuration not stated) | 0.891 µM (active) | –
